# Screens deposited in PubChem BioAssay by several laboratories.
# Most compounds without a hit are left out; they make up all but 2.2% or so of the library.
# Ba/F3 V617F tox: loss of viability in JAK2V617F-driven Ba/F3 cells. inhibition, % at 5.6 µM. Ba/F3 EpoR-JAK2V617F viability, ATP luminescence. actives 1.1% (n = 220,000);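 active = inhibition above the campaign mean plus 3 SD over all tested compounds, cut at about 24% in these data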;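 also: cytokine-independent growth of Ba/F3 cells driven by EpoR plus mutant JAK2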
# APP transl inh: APP translation inhibition; SH-SY5Y APP 5'UTR-luciferase reporter, luminescence; inhibition, % at 2 µM; actives 0.82% (n = 190,000); AID 1285;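 active = inhibition above a set limit, derived from the sample mean plus 3 SD, cut at about 45% in these data; inconclusive = one replicate passes the limit while the other fails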
# KLF5 inh: suppresses KLF5 promoter-driven expression; inhibition, % at 5 µM; DLD-1 KLF5 promoter-luciferase reporter, luminescence; actives 0.23% (n = 290,000);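 active = inhibition above a per-plate limit of that plate's mean compound inhibition plus 3 SD, cut at about 60% in these data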;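 also: higher means less KLF5 promoter-driven luciferase light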
# BaF3 parental: reduces parental Ba/F3 cell viability, JAK2V617F counter-screen; actives 1.1% (n = 220,000); inhibition, % at 5.6 µM; CellTiter-Glo ATP luminescence; AID 1486;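 active = inhibition above a per-campaign cutoff, the mean inhibition of all tested compounds plus 3 SD, cut at about 27% in these data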
# IEC-6 cytotox: IEC-6 cytotoxicity, counter-screen for KLF5 inhibitors; luminescence viability; inhibition, % at 5 µM; actives 0.78% (n = 290,000); in the data active = inhibition above about 22%
# aSyn UTR inh: MLPCN primary screen, SNCA 5' untranslated region | alpha-synuclein 5'UTR reporter, inhibitor activity | inhibition, % (tested at 7.5 µM) | actives 0.82% (n = 300,000); in the data active = inhibition above about 60%; inconclusive = no clear call, values can overlap the other calls;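 also: H4 neuroglioblastoma cells stably carrying SNCA 5'UTR luciferase fusion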
# BaF3 tox 2: parental Ba/F3 viability inhibition for JAK2V617F counter-screen; shares compounds with Ba/F3 V617F tox; CellTiter-Glo luminescence; cells kept alive by added IL-3; inhibition, % at 5.6 µM; actives 31% (n = 580); AID 1520;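 active = cell growth inhibition above the hit limit set in the earlier mutant JAK2 cell screen, cut at about 27% in these data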
# JAK2V617F conf: confirmation: loss of viability in JAK2V617F-dependent Ba/F3 cells | shares compounds with Ba/F3 V617F tox | Ba/F3 EpoR-JAK2V617F viability, CellTiter-Glo luminescence | inhibition, % at 5.6 µM | actives 66% (n = 580);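 active = mean inhibition above the hit cutoff derived in the earlier primary screen, cut at about 25% in these data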;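 also: higher means lower luminescence from reduced cell ATP and viability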
# Hits are given with their value; i = inactive; ? = inconclusive; nt = not tested or not shown.
SMILES,Ba/F3 V617F tox,APP transl inh,KLF5 inh,BaF3 parental,IEC-6 cytotox,aSyn UTR inh,BaF3 tox 2,JAK2V617F conf
COc1ccc(NC(=O)n2ncc3c(C)cccc32)cc1OC,nt,nt,i,nt,i,i,nt,nt
CN1CCN(C(=S)Nc2ccc(Cl)c(Cl)c2)CC1,43,i,i,i,i,i,i,46
C=CC[N+]1(CC(=O)NCc2ccc(NC(C)=O)cc2)CCOCC1,i,nt,i,i,i,i,nt,nt
CN(C)CCCN(Cc1ccccc1)C(=S)Nc1ccc(SC(F)F)cc1,36.3,i,i,i,i,i,i,45.4
COCCNC(=O)c1c[nH]c2ccc(S(=O)(=O)N3CCc4ccccc43)cc2c1=O,66.5,i,i,i,i,?,83.4,86.3
CCCCn1c(=N)n(CC(=O)c2ccc(Br)s2)c2ccccc21,71.3,nt,i,i,i,i,i,60.5
COc1ccc(N(C)S(=O)(=O)c2cccc(C(=O)Nc3ccc(-n4cnnn4)cc3)c2)cc1,40.4,i,i,i,i,i,i,25.6
COc1cccc(F)c1C(C[N+](=O)[O-])c1c(N)n(C)c(=O)n(C)c1=O (centres undefined),62.5,nt,i,i,i,i,i,92.0
Cc1cc(NC(=O)c2sc(Nc3ccc(F)cc3)nc2N)no1,98,i,i,i,i,i,65,99
OC(COC1CCCCC1)CN1CCCCC1 (centres undefined),nt,nt,i,nt,i,i,nt,nt
Cc1ccc(S(=O)(=O)N2CCC(C(=O)N[C@@H](C)C(=O)Nc3ccc4c(c3)OCO4)CC2)cc1,43.3,nt,i,i,i,i,i,i
C=CCOc1c(Cl)cc(CNc2ccc(N(C)C)cc2)cc1OC,i,i,i,i,i,i,nt,nt
COc1cc2c(cc1NC(=O)c1cccc([N+](=O)[O-])c1C)oc1ccccc12,53,i,i,i,i,i,i,i
CCCOc1ccc(C(=O)C(CN2CCOCC2)c2ccccc2)cc1 (centres undefined),46.2,i,i,i,i,i,i,97.3
CC(NC(=O)COC(=O)C1CSC2(C)CCC(=O)N12)C12CC3CC(CC(C3)C1)C2 (centres undefined),i,i,i,i,i,i,nt,nt
O=C(O)CN(c1ccccc1[N+](=O)[O-])S(=O)(=O)c1ccccc1,i,i,i,i,i,i,nt,nt
Oc1ccc(C=Nc2cccc3ncccc23)c(O)c1,51.7,i,i,i,i,i,i,i
CCOc1cc(C(c2c(C)[nH][nH]c2=O)c2c(C)[nH][nH]c2=O)ccc1OCc1ccc([N+](=O)[O-])cc1,i,nt,i,i,i,i,nt,nt
COc1cc(/C=N\NC(=O)CNC(=O)C2COc3ccccc3O2)ccc1O (centres undefined),i,i,i,i,i,i,nt,nt
O=c1[nH]c2ccc(N/C(=N/S(=O)(=O)c3ccccc3)c3ccccc3)cc2[nH]1,28.9,i,i,i,i,i,i,i
O=C(Nc1ccc(Br)cn1)c1ccc(Cl)s1,nt,nt,i,nt,i,i,nt,nt
Oc1ccc(Cl)cc1CNc1ccc(Br)cn1,26.9,i,i,i,i,i,i,30.9
OCCC1CN(Cc2cccn2-c2ncccn2)CCN1C1CCCC1 (centres undefined),i,i,i,i,i,i,nt,nt
COC1(OC)C(/C=C/c2ccc(C)cc2)C(C#N)(C#N)C1(OC)OC (centres undefined),36.7,i,i,i,i,i,i,50.3
Nc1nc2ncc(CNc3ccc(C(=O)N[C@@H](CCC(=O)O)C(=O)O)cc3)nc2c(=O)[nH]1,nt,nt,i,nt,i,i,nt,nt
SMILES,Ba/F3 V617F tox,APP transl inh,KLF5 inh,BaF3 parental,IEC-6 cytotox,aSyn UTR inh,BaF3 tox 2,JAK2V617F conf
Nc1nn(-c2ccccc2)c(N)c1N=Nc1ccccc1F,35.6,i,i,i,23.5,i,36.5,69.2
CCOc1ncccc1C(=O)NCC(c1ccccc1)N(C)C (centres undefined),nt,nt,i,nt,i,i,nt,nt
Cn1cc(CN2CCN(c3ccc(Cl)cn3)CC2)c(-c2ccccc2F)n1,i,i,i,i,i,i,nt,nt
CCOC(=O)c1c(NC(C)=O)sc(/C(C)=N/Nc2ccc(C(=O)O)cc2)c1C,nt,nt,i,nt,i,i,nt,nt
[O-][N+]1=c2ccc(Nc3ccccc3)cc2=NC12CCCCC2,42.0,i,i,i,i,i,i,98.0
COC(=O)c1[nH]c2ccc(Br)cc2c1NC(=O)CN1CCN(C2CCCCC2)CC1,45.9,i,i,i,i,75.1,i,i
CC1CCN(CC(=O)Nc2ccc(S(=O)(=O)N3C(C)CCCC3C)cc2)CC1 (centres undefined),nt,nt,i,nt,i,i,nt,nt
Cc1ccc(/C=N/NC(=O)C(=O)N/N=C/c2ccc(C)o2)o1,44.8,i,i,i,i,i,i,i
Cc1nn(-c2ccccc2)c(C)c1NC(=O)COc1ccc2ccccc2c1,90.5,i,i,i,i,i,i,i
O=C(CSc1ccc(-c2ccccc2)nn1)Nc1ccc2c(c1)OCCO2,46.4,i,i,i,i,i,i,i
O=C(c1ccc(Cl)c([N+](=O)[O-])c1)N(Cc1ccco1)C1CCS(=O)(=O)C1 (centres undefined),nt,nt,i,nt,i,i,nt,nt
CCOC(=O)c1c(S(=O)(=O)N2CCN(c3ccc(C(C)=O)cc3)CC2)c(C)n(C)c1C,nt,nt,i,nt,i,i,nt,nt
CC(=O)Oc1ccc(Cl)cc1/C=C/c1cc(OC(C)=O)c2ccccc2n1,24.0,i,i,i,i,i,29.9,48.4
Cc1ccc(C(=O)N/C(=C\c2ccc(-c3cccc([N+](=O)[O-])c3)o2)C(=O)NCCCN(C)C)cc1,nt,nt,i,nt,i,i,nt,nt
Cc1cccc(CN(C(=S)Nc2c(C)cccc2C)c2cccnc2)c1,102.5,i,i,i,i,i,i,i
CCCc1ccc2oc(C(=O)N3CCC(C(N)=O)(N4CCCCC4)CC3)c(C)c2c1,nt,nt,i,nt,i,i,nt,nt
COc1ccc(CN2CCc3ccccc3C2)c(OC)c1,i,nt,i,i,i,i,nt,nt
CCC1Sc2ccc(S(=O)(=O)CCC(=O)Nc3cccc(Br)c3)cc2NC1=O (centres undefined),nt,nt,i,nt,i,i,nt,nt
O=C1N/C(=C\c2nc3ccccc3s2)c2ccccc21,i,nt,i,i,i,i,nt,nt
Cc1cccc2nc(CSc3nnc(N)s3)cn12,i,i,i,i,i,i,nt,nt
Cc1cc(SCC(=O)N/N=C/c2ccc(O)c(O)c2)c(C)cc1Br,44.2,i,i,i,i,i,i,85.2
O=C(Cn1ncn2c(cc3ccccc32)c1=O)NCCc1cccs1,nt,nt,i,nt,i,i,nt,nt
CCN(CCCNC(=O)Cn1ncc2c([nH]c3ccc(C)cc32)c1=O)c1cccc(C)c1,nt,nt,i,nt,i,i,nt,nt
CCOc1ccc(N2C(=O)CC(Sc3nnnn3-c3ccccc3)C2=O)cc1 (centres undefined),32.8,i,i,i,i,i,i,i
O=c1[nH]c(/C=C/c2ccc(Cl)cc2Cl)c([N+](=O)[O-])c(=O)[nH]1,nt,nt,i,nt,i,i,nt,nt
